We go through 40 molecules from PubChem BioAssay (NCI).

SMILES strings stand for the structures. The panel holds about 83,000 compounds, 20% with a hit somewhere; the sample as a whole holds those more often.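 Percent growth is the endpoint: 0 to 100 indicates growth inhibition (40 means 60% inhibition), 0 means no net growth, and negative values indicate cell death.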 Values without a mark were called inactive. Activity calls are given as the source filed them.

This assay has as its system CCRF-CEM leukemia. Nature of the assay: NCI-60 one-dose screen, 48 h (100 = growth as untreated, 0 = no growth, -100 = all killed). The settings on record: 10 µM. Here is the method: Growth inhibition of the CCRF-CEM human tumor cell line is measured as a screen for anti-cancer activity. Cells are grown in 96 well plates and exposed to the test compound for 48 hours. Compounds are tested at a single concentration, which is 10^-5 M for most compounds. The reported endpoint is percent growth (GI% or GIPRCNT), where numbers from 0 - 100% represent growth inhibition, and numbers from -100% - 0 represent cell death. For example, a value of 40 represents 60% growth inhibition. A value of 0 means no net growth occurred over the course of the experiment. A value of -40 indicates 40% of cells at the beginning of the experiment died by the end of the experiment. A value of -100 means all cells are dead at the end of the experiment.
NCI-60 Human Tumor Cell Lines Screen was performed using the standard one-dose NCI protocol, which is described in more detail at https://dtp.cancer.gov/discovery_development/nci-60/default.htm.
Compounds with GIPRCNT values below 10 were considered active. Activity score was based on GIPRCNT using the following formula: […]
Score is 0 for GIPRCNT values of 100 or above, 50 for GIPRCNT values of 0, and 100 for GIPRCNT values of -100.
`Cc1cc(C)c2nc(C)c(C)[n+]([O-])c2c1`: the growth was 66%. In the case of `COc1ccc(/C=C2\SC(=S)N(CCCN3CCOCC3)C2=O)c(OC)c1` it was 75.7%; in that of `CCN(CC)CC(O)Cc1ccc(OC)cc1` (stereo not given), 98.9%; in that of `Cc1ccccc1C1=N[C@@H](Cc2ccccc2)C(=O)c2c(nc3ccccn23)N1`, 105%. The figure for `O=C(CSc1nnc(-c2ccc(Cl)cc2)o1)c1ccccc1` is 94.3%. In the case of `COc1ccc(NC(=O)c2sc3nc4c(cc3c2N)C(O)CCC4)cc1` (stereo not given), the growth was 101%. In the case of `COc1ccc(N2CCN(c3nc(-c4ccccc4)c(C#N)c(=O)[nH]3)CC2)cc1` it was 80.1%; in that of `CCc1ccc(Nc2cc(C)nc3nc(C)nn23)cc1`, -10.6% (active). The figure for `CCCCN(CCCC)c1ccc(C(=NC(C)CCCN(CC)CC)c2ccc(N(C)C)cc2)cc1` (stereo not given) is 7.26% (active).

Consider `FC(F)(F)c1ccc(-c2ncc(-c3ccc(C(F)(F)F)cc3)c(NCc3cc(C(F)(F)F)cc(C(F)(F)F)c3)n2)cc1`, for which the growth is 46.7%. In the case of `COc1ccc(C(=O)/C=C/c2cc(-c3ccc4c(c3)OCO4)n[nH]2)cc1OC` it was 21.6%; in that of `CC(=O)Oc1ccc(C2=Cc3ccc(OC(C)=O)cc3OC2C)cc1` (stereo not given), 24.3%; in that of `COc1ccc(C(=O)/C=C/c2cc(-c3ccc(OC)c(OC)c3)n[nH]2)cc1OC`, 3.32% (active). The figure for `COc1ccccc1Cn1cc2c(c1-c1ccccc1)CCc1cnoc1-2` is 30.5%. For `CNC(=O)c1cc(Oc2ccc(NC(=O)Nc3ccc(Cl)c(OC4CCCCC4)c3)c(F)c2)ccn1`, the growth was 35.4%.

In the case of `COC(=O)[C@]12CC[C@@H](C)[C@H](C)[C@@H]1C1=CC[C@@H]3[C@@]4(C)C/C(=N\O)[C@H](O)[C@@]5(C)COC(=C45)C[C@@]3(C)[C@]1(C)CC2`, the growth was -49% (active). Regarding `N/C(=N\O)c1cn(C2OC(CO)C(O)C2O)c2ncnc(N)c12` (stereo not given), the growth was -10.4% (active). The figure for `S=C(Cc1ccc(-c2ccccc2)cc1)N1CCOCC1` is 91.8%; for `COc1cc(-c2nc3ccccc3[nH]2)ccc1OCC(=O)N=Nc1c(O)[nH]c2ccccc12` it is -25.3% (active); for `CCN(CC)CCOC(=O)c1ccc(N=Nc2ccc(O)c(OC)c2)cc1` it is 99.5%. With `NC1CCC(Nc2nc(NCc3ccc(-c4cccs4)nc3)c3ncn(C4CCCC4)c3n2)CC1` (stereo not given), the growth was -2.89% (active). On to `COc1cc(-c2c(C#N)c(N)n3c(nc4ccccc43)c2C#N)cc(Br)c1OC`, for which the growth was 19.6%. With `O=C1/C(=C/c2cccs2)CCC/C1=C\c1cccs1`, the growth was 80.9%.

Take `Cc1ccccc1[P+](Cc1ccccc1)(c1ccccc1)c1ccccc1`: the growth is 19.3%. In the case of `N#Cc1c(-c2ccccc2)nc(SCC(=O)N2CCOCC2)[nH]c1=O` it was 95.1%; in that of `Nc1ccc(Sc2ccc3c4c2cccc4c(=O)n2c4ccccc4nc32)cc1`, 44.9%; in that of `COc1cc(C2c3cc4c(cc3C(O)C(CO)C2CO)OCO4)cc(OC)c1OC` (stereo not given), 15.6%.

For the molecule `CCOC(=O)CNC(=O)Nc1ccc(Oc2ccc(NC(=O)NCC(=O)OCC)cc2)cc1`, the growth is 89.4%. The figure for `CCOC(=O)c1cc2c(n1Cc1ccccc1)-c1oncc1CC2` is 53.1%. In the case of `CC(=O)Nc1ccc(Sc2ccc(NC(C)=O)cc2)cc1` it was 89.8%. In the case of `CCCCOCCOCCOCc1cc2c(cc1Br)OCO2` it was 99.8%.

For the molecule `COc1ccc(C(=O)n2nc(CC(=O)NCc3ccccc3)nc2N)cc1`, the growth was 104%. The figure for `CC(Oc1ccc(Cl)cc1)c1ccccc1` (stereo not given) is 94.1%; for `COc1cc(Cn2c(-c3ccccc3)cc3c2-c2oncc2CC3)cc(OC)c1` it is 11.3%; for `COc1ccc(C2C=C(c3ccc(Cl)c(Cl)c3)N=C3SC(C)=CN32)cc1OC` (stereo not given) it is 58.5%. In the case of `CCC1(C)OC(=O)NC1=O` (stereo not given) it was 83.1%. The figure for `FC(F)(F)c1ccc(-c2cnc(Br)nc2NC2CCCCCC2)cc1` is 28.5%. Consider `CC(=O)CS(C)(=O)=O`, for which the growth was 103%. `Oc1cc(O)c(Br)cc1Br`: the growth was 95.4%. The figure for `Cc1cc(C#Cc2ccccc2)ccc1-n1c(/C=C/c2cc(O)ccc2O)nc2ccccc2c1=O` is 7.82% (active).
